Data taken from PubChem BioAssay (NCI).
About 79,000 compounds went through this panel and 15% of them were active in at least one assay; those are over-represented in the sample as a whole. Unmarked numbers belong to inactive results. The source made the active and inactive calls. Rule as the data show it: active = growth inhibition above about 70%; inactive = the rest.

What was measured:
[1] = NCI Yeast Anticancer Drug Screen. Data for the rad50 strain (AID 155);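 also: 0% = growth of vehicle-only cultures of the same strain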; details: S. cerevisiae rad50 strain growth inhibition, stronger effect = higher value; at 50.0 µM unless noted
Method in brief: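 Readout: growth inhibition relative to vehicle-treated cultures. Compound exposure was carried out in a genetically defined yeast strain deficient in DNA damage repair.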

[2] = NCI Yeast Anticancer Drug Screen. Data for the mec2-1 strain (AID 157); details: S. cerevisiae mec2-1 strain, stronger effect = higher value; at 50.0 µM unless noted
Method in brief: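 Growth inhibition is read against vehicle-treated controls after compound exposure of the mec2-1 yeast strain, which is defective in DNA damage repair or cell cycle control.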

[3] = NCI Yeast Anticancer Drug Screen. Data for the sgs1 mgt1 strain (AID 161);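 also: 0% = growth of cultures given vehicle only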; details: S. cerevisiae sgs1 mgt1 strain, stronger effect = higher value; at 50.0 µM unless noted
Method in brief: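 This yeast growth screen uses a strain with defined DNA-repair lesions; compound-treated growth is compared with vehicle-treated growth.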

[4] = NCI Yeast Anticancer Drug Screen. Data for the cln2 rad14 strain (AID 165);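 also: 0% = growth equal to vehicle treated cultures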; details: S. cerevisiae cln2 rad14 strain, stronger effect = higher value; at 50.0 µM unless noted
Method in brief: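 Growth inhibition, relative to vehicle-treated controls, is the read-out. The test organism is a yeast strain with defined genetic alterations, cln2 rad14.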

[5] = NCI Yeast Anticancer Drug Screen. Data for the bub3 strain (AID 167); details: S. cerevisiae bub3 mutant strain, stronger effect = higher value; at 50.0 µM unless noted
Method in brief: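 Readout: yeast growth inhibition, expressed relative to vehicle-only wells. The test organism is a mutant strain from a panel with lesions in DNA repair or checkpoint genes.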

[6] = NCI Yeast Anticancer Drug Screen. Data for the mlh1 rad18 strain (AID 175); details: S. cerevisiae mlh1 rad18 strain growth inhibition, stronger effect = higher value; at 50.0 µM unless noted
Method in brief: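 Cells of a genetically altered yeast strain, deficient in DNA damage repair, were treated with compound. Their growth was then compared with that of vehicle-treated cultures to give inhibition.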

Nc1ccc(C(=O)N/N=C/c2ccccc2O)cc1
growth inhibition [1]: 16.9%
growth inhibition [2]: 12.7%
growth inhibition [3]: 4.15%
growth inhibition [4]: 7.55%
growth inhibition [5]: 0%
growth inhibition [6]: 19.2%

C=C(C)C(C)OC(=O)Nc1ccccc1 (stereo unspecified)
growth inhibition [1]: 12.7%
growth inhibition [2]: -3.05%
growth inhibition [3]: -16.1%
growth inhibition [4]: 7.4%
growth inhibition [5]: -3.95%
growth inhibition [6]: -37.5%

O=C(O)c1ccc(NCO)cc1
growth inhibition [1]: 7.05%
growth inhibition [2]: 5.15%
growth inhibition [3]: -13.2%
growth inhibition [4]: 33.7%
growth inhibition [5]: 4.3%
growth inhibition [6]: 7.85%

CC(/C=C/C(=O)c1sc(-n2nc(-c3ccccc3)cc2-c2ccccc2)nc1C)=C\c1ccccc1
growth inhibition [1]: 21.9%
growth inhibition [2]: 5.25%
growth inhibition [3]: 25.9%
growth inhibition [4]: 8.85%
growth inhibition [5]: 44.8%
growth inhibition [6]: 20.7%

CCOC(=O)C(=CNC(=S)Nc1c(CC)cccc1CC)C(=O)OCC
growth inhibition [1]: -26.2%
growth inhibition [2]: -38.4%
growth inhibition [3]: -2.9%
growth inhibition [4]: 4.65%
growth inhibition [5]: -5.15%
growth inhibition [6]: -59.9%

C/C=C\c1noc2c1C(=O)OC(C)C2 (stereo unspecified)
growth inhibition [1]: 49.4%
growth inhibition [2]: 23.4%
growth inhibition [3]: 40.4%
growth inhibition [4]: 14.2%
growth inhibition [5]: 22.4%
growth inhibition [6]: 17.6%

Clc1cccc(C2SCc3nc4ccccc4n32)c1 (stereo unspecified)
growth inhibition [1]: 17%
growth inhibition [2]: -3.95%
growth inhibition [3]: 46.1%
growth inhibition [4]: 15.3%
growth inhibition [5]: 5.9%
growth inhibition [6]: 32.1%

CCN1CCN(c2nc3ccccc3c3c2CCOc2ccccc2-3)CC1
growth inhibition [1]: -12.4%
growth inhibition [2]: -16.9%
growth inhibition [3]: -15.8%
growth inhibition [4]: 19.1%
growth inhibition [5]: 0.25%
growth inhibition [6]: 6%

C=C1C=C2CCC3C(CCC4(C)C(C(C)CCCC(C)C)CCC34)C2(C)CC1 (stereo unspecified)
growth inhibition [1]: 82.5% (active)
growth inhibition [2]: 57.6%
growth inhibition [3]: 84.9% (active)
growth inhibition [4]: 60.6%
growth inhibition [5]: 28.2%
growth inhibition [6]: 74.2% (active)

Nc1cc(Nc2ccccc2)nc(=O)[nH]1
growth inhibition [1]: -3.1%
growth inhibition [2]: -0.55%
growth inhibition [3]: -4.85%
growth inhibition [4]: -75.2%
growth inhibition [5]: -7.1%
growth inhibition [6]: 5.2%

N=c1oc2ccc(Cl)cc2cc1C(=O)Nc1ccccc1
growth inhibition [1]: 32.2%
growth inhibition [2]: 32.7%
growth inhibition [3]: -10.6%
growth inhibition [4]: 14.1%
growth inhibition [5]: 15.6%
growth inhibition [6]: -35%

CCOC(OCC)c1ccc(OC)c(OC)c1
growth inhibition [1]: 13.5%
growth inhibition [2]: -5.3%
growth inhibition [3]: 8.95%
growth inhibition [4]: -0.1%
growth inhibition [5]: 3.45%
growth inhibition [6]: 9.6%

CCC(O)(c1ccccc1)C(O)(CC)c1ccccc1 (stereo unspecified)
growth inhibition [1]: 15.8%
growth inhibition [2]: 8.9%
growth inhibition [3]: -2.05%
growth inhibition [4]: 22.8%
growth inhibition [5]: -13%
growth inhibition [6]: 23.3%

N#CNc1nc(N)c(-c2ccc(Cl)cc2)c(C(=O)Nc2nccs2)n1
growth inhibition [1]: -8.85%
growth inhibition [2]: -10.9%
growth inhibition [3]: 3.25%
growth inhibition [4]: 1.5%
growth inhibition [5]: -7.75%
growth inhibition [6]: -12.6%

CC1(C)OCC(C2OC3OC(C)(C)OC3C2N)O1 (stereo unspecified)
growth inhibition [1]: 10.8%
growth inhibition [2]: 10.7%
growth inhibition [3]: 11.1%
growth inhibition [4]: -2.95%
growth inhibition [5]: 21.8%
growth inhibition [6]: 5.4%

COc1cccc(OC)c1NC(=O)C(=O)Nn1c(NNC(=O)c2ccncc2)nc2ccccc2c1=O
growth inhibition [1]: 28.6%
growth inhibition [2]: 26.5%
growth inhibition [3]: 4.65%
growth inhibition [4]: -30.1%
growth inhibition [5]: 35%
growth inhibition [6]: 38.4%

CC(C)(C)C(=O)/C(=C/C(=O)O)C(C)(C)C
growth inhibition [1]: -0.1%
growth inhibition [2]: 10.7%
growth inhibition [3]: 1.25%
growth inhibition [4]: 7.6%
growth inhibition [5]: -0.9%
growth inhibition [6]: -0.95%

COCCOC(=O)c1ccc(C)cc1
growth inhibition [1]: 9.8%
growth inhibition [2]: 17.8%
growth inhibition [3]: 10.6%
growth inhibition [4]: 14.8%
growth inhibition [5]: 12.1%
growth inhibition [6]: 8.1%

CN1c2ccccc2C(=O)N2C(=O)CCC21C (stereo unspecified)
growth inhibition [1]: -38.9%
growth inhibition [2]: -15.4%
growth inhibition [3]: -20.7%
growth inhibition [4]: -14.2%
growth inhibition [5]: -13.4%
growth inhibition [6]: -11.1%

Cc1ccc(S(=O)(=O)NC(=O)NNc2ccc(F)cc2)cc1
growth inhibition [1]: 2.5%
growth inhibition [2]: 2.15%
growth inhibition [3]: 1.65%
growth inhibition [4]: 17.9%
growth inhibition [5]: -12.1%
growth inhibition [6]: 42.5%

CCCCCCC(/C=N/NC(=O)CCCCCCCCC(=O)N/N=C/C(=C/c1ccccc1)CCCCCC)=C\c1ccccc1
growth inhibition [1]: 11.4%
growth inhibition [2]: 1.85%
growth inhibition [3]: -5.95%
growth inhibition [4]: -5.05%
growth inhibition [5]: -1.45%
growth inhibition [6]: 15.9%

COc1ccc(NC(Nc2ccc(OC)cc2)C(Cl)(Cl)Cl)cc1
growth inhibition [1]: 15.1%
growth inhibition [2]: 9.5%
growth inhibition [3]: 13%
growth inhibition [4]: -11.2%
growth inhibition [5]: -4.55%
growth inhibition [6]: -8.6%

CC(C)COC(=O)/C=C/c1ccccc1
growth inhibition [1]: 19.8%
growth inhibition [2]: 16.6%
growth inhibition [3]: 20.6%
growth inhibition [4]: 7.3%
growth inhibition [5]: 2.9%
growth inhibition [6]: 11.6%

O=C(C[n+]1cc(Br)cc2ccccc21)c1ccc(F)cc1
growth inhibition [1]: 24.8%
growth inhibition [2]: 19.9%
growth inhibition [3]: 37.3%
growth inhibition [4]: 39.4%
growth inhibition [5]: 4.7%
growth inhibition [6]: 30.2%

O=C1Cc2c(-c3ccc(Cl)cc3)cc(-c3ccccc3)nc2-c2ccccc2N1
growth inhibition [1]: -16.9%
growth inhibition [2]: -17.8%
growth inhibition [3]: -10.9%
growth inhibition [4]: 4.95%
growth inhibition [5]: -11.2%
growth inhibition [6]: -52%

O=C(OC(C1COCO1)C(O)C1COCO1)c1ccccc1 (stereo unspecified)
growth inhibition [1]: 5.65%
growth inhibition [2]: -8.85%
growth inhibition [3]: 9.05%
growth inhibition [4]: -1.85%
growth inhibition [5]: 28.4%
growth inhibition [6]: 17.4%

CCN(CC)C/C(C)=C(/c1ccccc1)c1ccccc1S(N)(=O)=O
growth inhibition [1]: 5.8%
growth inhibition [2]: 4.15%
growth inhibition [3]: -1.5%
growth inhibition [4]: -30.6%
growth inhibition [5]: 1.15%
growth inhibition [6]: 9.65%

O=S1(=O)CCC12CC1c3ccccc3C2c2ccccc21 (stereo unspecified)
growth inhibition [1]: -6.1%
growth inhibition [2]: -6.05%
growth inhibition [3]: -11.6%
growth inhibition [4]: -2.85%
growth inhibition [5]: -11.1%
growth inhibition [6]: -6.85%

CC(=O)NC(C(=O)O)C(C)C (stereo unspecified)
growth inhibition [1]: 6.4%
growth inhibition [2]: -0.75%
growth inhibition [3]: -4.55%
growth inhibition [4]: -4.2%
growth inhibition [5]: 0.85%
growth inhibition [6]: 6.7%

Cc1cc2c(C(C)C)c(O)c(O)c(C=NC(C)c3ccccc3)c2c(O)c1-c1c(C)cc2c(C(C)C)c(O)c(O)c(C=NC(C)c3ccccc3)c2c1O (stereo unspecified)
growth inhibition [1]: 18.2%
growth inhibition [2]: 7.35%
growth inhibition [3]: 15.3%
growth inhibition [4]: 11.9%
growth inhibition [5]: 30.9%
growth inhibition [6]: 7.95%

C/C(=N\O)C(=O)c1ccc(C)cc1
growth inhibition [1]: -0.05%
growth inhibition [2]: -12.7%
growth inhibition [3]: 2.2%
growth inhibition [4]: -30.6%
growth inhibition [5]: -22.7%
growth inhibition [6]: -8.7%

CN(C=O)c1c(F)cc(N=Nc2ccccc2)cc1F
growth inhibition [1]: 2.8%
growth inhibition [2]: 1.15%
growth inhibition [3]: 6.65%
growth inhibition [4]: -16.1%
growth inhibition [5]: 2.25%
growth inhibition [6]: 9.7%

Clc1nc(NCCc2ccccc2)c2ncn(-c3ccccc3)c2n1
growth inhibition [1]: 52.9%
growth inhibition [2]: 47.2%
growth inhibition [3]: 34.1%
growth inhibition [4]: 12.9%
growth inhibition [5]: 68.2%
growth inhibition [6]: 42.8%

CCCCCOC(=O)c1ccc(C(C)C)cc1
growth inhibition [1]: 10.2%
growth inhibition [2]: -6.2%
growth inhibition [3]: 5.15%
growth inhibition [4]: 8.5%
growth inhibition [5]: 0.6%
growth inhibition [6]: 5.1%

CN(C)c1nc(N(C)C)nc(N(C)CN(C)c2ccc(Cl)cc2)n1
growth inhibition [1]: -11.3%
growth inhibition [2]: -23.3%
growth inhibition [3]: -26.8%
growth inhibition [4]: -11.3%
growth inhibition [5]: -49%
growth inhibition [6]: -16.4%

CC(=O)N(C(C)=O)c1c(N)n(C)c(=O)[nH]c1=O
growth inhibition [1]: 12.7%
growth inhibition [2]: -4.85%
growth inhibition [3]: 6.6%
growth inhibition [4]: 14.3%
growth inhibition [5]: 2.75%
growth inhibition [6]: 8.5%

CCCCCCCCCCCCCCCCCn1nnnc1N
growth inhibition [1]: -8.3%
growth inhibition [2]: 11.6%
growth inhibition [3]: -7.3%
growth inhibition [4]: -9.95%
growth inhibition [5]: -12.3%
growth inhibition [6]: -11.4%

CCN(CC)N=Nc1ccc(C(=O)O)cc1
growth inhibition [1]: 9.55%
growth inhibition [2]: 1.7%
growth inhibition [3]: -10.1%
growth inhibition [4]: -8.8%
growth inhibition [5]: 5.85%
growth inhibition [6]: -2%

N#C/C(=C\C1CCCCC1Cl)C1CCC([N+](=O)[O-])CC1 (stereo unspecified)
growth inhibition [1]: 12.6%
growth inhibition [2]: 5.15%
growth inhibition [3]: 17.2%
growth inhibition [4]: -8.35%
growth inhibition [5]: 32.8%
growth inhibition [6]: 18.1%

COc1ccc(C(N2CCNCC2)N2CCNCC2)cc1
growth inhibition [1]: 13.7%
growth inhibition [2]: 6.3%
growth inhibition [3]: 19.6%
growth inhibition [4]: -30.1%
growth inhibition [5]: -3.5%
growth inhibition [6]: 48.3%

CCCCCC#CC[C@@H](O)[C@@H](O)COCc1ccccc1
growth inhibition [1]: 17.4%
growth inhibition [2]: 8.6%
growth inhibition [3]: 32.2%
growth inhibition [4]: 29.2%
growth inhibition [5]: -20.8%
growth inhibition [6]: 9.9%
